Growth inhibition data for 39 molecules are collected here from PubChem BioAssay (NCI).

Structures are written as SMILES. Compounds without any hit were thinned out: in the full panel of roughly 79,000, 15% have a hit. A number with no mark means an inactive call. Calls of active or inactive are those of the source. Cut-off read from the data, not from the text of the source: active = growth inhibition above about 70%; inactive = the rest.

Test [1] in a line: NCI Yeast Anticancer Drug Screen. Data for the rad50 strain (AID 155).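 Note: 0% = growth of vehicle-only cultures of the same strain.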 As to conditions: S. cerevisiae rad50 strain growth inhibition; at 50.0 µM; active compounds read high. Put shortly:
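DNA repair mutant yeast, compound exposure, growth read-out; inhibition is taken relative to vehicle.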

Test [2] in a line: NCI Yeast Anticancer Drug Screen. Data for the mec2-1 strain (AID 157). As to conditions: S. cerevisiae mec2-1 strain, at 50.0 µM, active compounds read high. Put shortly: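 Vehicle-treated cultures served as reference for growth inhibition of compound-exposed mec2-1 yeast.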
The nature of test [3]: NCI Yeast Anticancer Drug Screen. Data for the sgs1 mgt1 strain (AID 161).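 Note: 0% = growth of cultures given vehicle only.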 The note with it: S. cerevisiae sgs1 mgt1 strain, at 50.0 µM, active compounds read high. Put shortly:
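Test agents were incubated with a DNA-repair-mutant yeast strain. Growth was then read and compared against vehicle-treated controls.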

Test [4] is described as follows: NCI Yeast Anticancer Drug Screen. Data for the cln2 rad14 strain (AID 165).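 Note: 0% = growth equal to vehicle treated cultures.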 The note with it: S. cerevisiae cln2 rad14 strain, at 50.0 µM, active compounds read high. Put shortly: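 Each compound was tested on cln2 rad14 yeast. Inhibition of growth was calculated against vehicle-exposed controls.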
Test [5] can be described thus: NCI Yeast Anticancer Drug Screen. Data for the bub3 strain (AID 167). The note with it: S. cerevisiae bub3 mutant strain, at 50.0 µM, active compounds read high. The method in brief:
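In this screen, a yeast mutant lacking normal mitotic checkpoint function is challenged with compound. Relative growth versus vehicle gives the inhibition value.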

A short description of test [6]: NCI Yeast Anticancer Drug Screen. Data for the mlh1 rad18 strain (AID 175). As to conditions: S. cerevisiae mlh1 rad18 strain growth inhibition; at 50.0 µM; active compounds read high. Put shortly:
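Vehicle-treated cultures served as the reference for growth inhibition in a yeast strain carrying DNA damage repair alterations exposed to each compound.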

With `CNC(=O)NNC(=O)NC`, the growth inhibition in test [1] was -45.1%; in test [2] it was -24.6%; in test [3], -24.6%; in test [4], -27.6%; in test [5], -15.7%; in test [6], -6.05%.

`CCCCCCC(=O)/C=C/c1ccc(Cl)cc1`: the growth inhibition in test [1] is 11.9%; in test [2], -22.1%; in test [3], -3.1%; in test [4], -6.5%; in test [5] it was 16.2%; in test [6], -15.6%.

For the molecule `CCOC(=O)c1ccc(N2C(C#N)c3ccccc3OC2c2ccccc2O)cc1` (centres undefined), the growth inhibition in test [1] is 5.5%; in test [2], 2.25%; in test [3] it was 15.6%; in test [4], -19.5%; in test [5], 1.3%; in test [6], 21.4%.

`N=C(Oc1ccccc1)c1ccccc1`: the growth inhibition in test [1] was -1.95%; in test [2], -22.3%; in test [3], -12.6%; in test [4], -28.7%; in test [5], -13.1%; in test [6], 6.45%.

With `O=C(/C=C/c1ccc(O)cc1)c1ccc(Cl)cc1`, the growth inhibition was -17.7% in test [1]; -22.9% in test [2]; -18.6% in test [3]; -36.9% in test [4]; 20.4% in test [5]; -16.4% in test [6].

Consider `C=CCc1ccc(OC(=O)Nc2cccc(OC)c2)c(OC)c1`, for which the growth inhibition in test [1] was 74.5% (active); in test [2], 86.8% (active); in test [3], 73.9% (active); in test [4], -7.45%; in test [5], 53.9%; in test [6], 68.8%.

Turning to `CSC(=NNC(N)=O)SC`, the growth inhibition is 4.4% in test [1]; -2.8% in test [2]; 1.2% in test [3]; -14.2% in test [4]; -9.7% in test [5]; 5.4% in test [6].

On to `CSc1nc2ncnc(NCc3ccc(Cl)cc3)c2[nH]1`, for which the growth inhibition in test [1] was -11%; in test [2] it was -4.35%; in test [3], -4.1%; in test [4] it was -43.3%; in test [5], -7.45%; in test [6], -35.7%.

Regarding `CCOC(=O)NC1OC(C(N)=O)C(O)C(O)C1O` (centres undefined), the growth inhibition in test [1] is 2.25%; in test [2], -5.7%; in test [3] it was 3.4%; in test [4], -33.3%; in test [5], 4.5%; in test [6] it was 1.4%.

As to `CC1(C)C=C(C(=O)ON2C(=O)CCC2=O)C(C)(C)N1O`, the growth inhibition in test [1] is -4.85%; in test [2], -25.9%; in test [3], -14.5%; in test [4] it was 12.7%; in test [5] it was -19.1%; in test [6] it was -16.1%.

Consider `CN1CCN(C(=S)C(O)(c2ccccc2)c2ccccc2)CC1`, for which the growth inhibition was 1.75% in test [1]; -1.85% in test [2]; -2.35% in test [3]; 1.45% in test [4]; 16.1% in test [5]; -8.6% in test [6].

As to `CCC(C)(C1CCC(=O)CC1)C1CCC(=O)CC1`, the growth inhibition in test [1] is 33.6%; in test [2], -5.75%; in test [3], -0.7%; in test [4], -7%; in test [5], -0.75%; in test [6], 7.85%.

As for `CCCc1cccc[n+]1CC(=O)c1ccccc1`, the growth inhibition in test [1] is 5.65%; in test [2] it was 11.1%; in test [3], 4.95%; in test [4] it was -51.5%; in test [5] it was 25.4%; in test [6], -1.65%.

Take `O=C1c2ccccc2C(=O)N1CC1CC(S(=O)(=O)c2ccccc2)=NO1` (centres undefined): the growth inhibition in test [1] was -1.8%; in test [2], -15.2%; in test [3] it was -0.4%; in test [4], -0.4%; in test [5] it was -7.6%; in test [6], 5%.

As to `OCC12OCC(O1)C(O)C(O)C2O` (centres undefined), the growth inhibition in test [1] is -14.6%; in test [2], 2.2%; in test [3], 1.35%; in test [4] it was -9.35%; in test [5] it was -4.05%; in test [6] it was -16.8%.

For `CCC(C)(C(=O)O)c1ccccc1` (centres undefined), the growth inhibition is 4.1% in test [1]; -5.85% in test [2]; -3.95% in test [3]; -15.1% in test [4]; -42.5% in test [5]; 15.7% in test [6].

On to `CC(C)(CNC(=O)C12CC3CC(CC(C3)C1)C2)NC(=O)C12CC3CC(CC(C3)C1)C2`, for which the growth inhibition is 15.9% in test [1]; 12.5% in test [2]; 14.1% in test [3]; 11.1% in test [4]; 0.85% in test [5]; 27.8% in test [6].

Turning to `COC(=O)C(C#N)(CCc1ccc([N+](=O)[O-])cc1)CCc1ccc([N+](=O)[O-])cc1`, the growth inhibition in test [1] was 14.8%; in test [2], -4.25%; in test [3] it was 3%; in test [4] it was -6.7%; in test [5], 5.6%; in test [6], 25.9%.

For `CCOC(=O)C(NC(=O)c1cccc(Cl)c1)(N1CCN(c2cc3c(cc2F)c(=O)c(C(=O)O)cn3CC)CC1)C(F)(F)F` (centres undefined), the growth inhibition is -7.7% in test [1]; -39.5% in test [2]; -18.3% in test [3]; 4.45% in test [4]; -16.8% in test [5]; -23.6% in test [6].

Regarding `O=C(c1cccc([N+](=O)[O-])c1)c1cccs1`, the growth inhibition in test [1] is 6.6%; in test [2], -7.2%; in test [3] it was -9.05%; in test [4], 4.3%; in test [5] it was -5.2%; in test [6], -4.05%.

Turning to `COc1ccc(CC2c3cc(OC)c(OC)cc3C=CN2C)cc1OC` (centres undefined), the growth inhibition was 20.8% in test [1]; 4.55% in test [2]; 24.1% in test [3]; 14.9% in test [4]; 35.6% in test [5]; 2.3% in test [6].

As to `Cc1cccc(N=C/C=C/c2ccccc2)c1C`, the growth inhibition in test [1] is 0.85%; in test [2], -6.4%; in test [3] it was -20.7%; in test [4] it was -50.6%; in test [5], -4.7%; in test [6] it was -5.85%.

In the case of `Cc1cccc(CNc2ccc(S(=O)(=O)c3ccc(NCc4cccc(C)n4)cc3)cc2)n1`, the growth inhibition is 4.7% in test [1]; 4.35% in test [2]; 9.75% in test [3]; -8.95% in test [4]; -5.95% in test [5]; 15.4% in test [6].

Regarding `O=C(O)CNC(=O)c1ccc2cc(C(=O)N3CC(CCl)c4ccc([N+](=O)[O-])cc43)[nH]c2c1` (centres undefined), the growth inhibition in test [1] is -6.45%; in test [2] it was -4%; in test [3], -3.95%; in test [4] it was -0.1%; in test [5] it was -34.3%; in test [6] it was -35%.

Regarding `C[P+](Cc1ccc([N+](=O)[O-])cc1)(c1ccccc1)c1ccccc1`, the growth inhibition in test [1] was -2.85%; in test [2], -19.1%; in test [3] it was -3.15%; in test [4] it was -1.7%; in test [5], -9.8%; in test [6], -7.15%.

For `COC(=O)C1=C(CO)C2C=CC1C2` (centres undefined), the growth inhibition in test [1] was 3.25%; in test [2], 26.1%; in test [3], -1.1%; in test [4], 6.55%; in test [5], 6.15%; in test [6], 6.7%.

In the case of `CCOC(=O)c1c(C)c2c(n1C)CCC(C#N)C2=O` (centres undefined), the growth inhibition is 9.3% in test [1]; 10.4% in test [2]; 9.8% in test [3]; 21.1% in test [4]; 9.05% in test [5]; 17.5% in test [6].

Take `CC1=C(C(=O)NNC(=O)c2ccccc2O)CC(C(=O)NNC(=O)c2ccccc2O)=C(C)N1`: the growth inhibition was 45.5% in test [1]; 40.5% in test [2]; 10.5% in test [3]; 17.2% in test [4]; 64.2% in test [5]; 32.4% in test [6].

For `O=C(NCc1cccc2ccccc12)Nc1ccccc1Cl`, the growth inhibition in test [1] was 4.9%; in test [2] it was 36.1%; in test [3] it was 10.3%; in test [4], -6.55%; in test [5], 27%; in test [6], 30%.

Turning to `CCN(CC)Cc1cc(N=Nc2ccc(-c3ccc(N)c(OC)c3)cc2OC)c2ccccc2c1O`, the growth inhibition is 18.7% in test [1]; 4.35% in test [2]; 18.6% in test [3]; 19.8% in test [4]; -4.8% in test [5]; 27.4% in test [6].

With `CCOC(=O)NC(S(=O)(=O)O)S(=O)(=O)O`, the growth inhibition in test [1] was 0.6%; in test [2], 9.8%; in test [3], -25.1%; in test [4], -9.8%; in test [5] it was 16.1%; in test [6], 18.5%.

In the case of `Cc1cc(=O)[nH]c(NN2C(Cl)C(=O)C2c2cccc([N+](=O)[O-])c2)n1` (centres undefined), the growth inhibition in test [1] is 18.1%; in test [2], -32.5%; in test [3] it was -0.3%; in test [4], -7.1%; in test [5] it was -7.45%; in test [6], -33.6%.

Regarding `O=C1C2=C(c3ccccc31)C(c1ccc(Cl)cc1)NC(=S)N2` (centres undefined), the growth inhibition in test [1] is 52.6%; in test [2] it was 26.5%; in test [3], 57.8%; in test [4] it was 35.2%; in test [5], 44.4%; in test [6] it was 60.1%.

As to `O=C(NCCCCl)c1c(O)c2ccccc2[nH]c1=O`, the growth inhibition in test [1] was 58.8%; in test [2], 25.5%; in test [3], 52%; in test [4], 18.1%; in test [5], 46.2%; in test [6] it was 27.8%.

As to `CC(c1ccc([N+](=O)[O-])cc1)n1cnc2c(N(CCO)CCO)ncnc21` (centres undefined), the growth inhibition was 6.3% in test [1]; -1.15% in test [2]; -13.7% in test [3]; -3.7% in test [4]; -12.2% in test [5]; -0.5% in test [6].

Turning to `BrCCCOc1ccccc1Br`, the growth inhibition is 14.6% in test [1]; -11.2% in test [2]; 1.6% in test [3]; -32.1% in test [4]; 4.2% in test [5]; 14.2% in test [6].

As to `C=CCOC(=O)CC=C`, the growth inhibition is -8.7% in test [1]; -3.1% in test [2]; 4.75% in test [3]; 6.7% in test [4]; -11.4% in test [5]; 5.3% in test [6].

With `ON=C1c2cc(Cl)ccc2-c2ccc(Cl)cc21`, the growth inhibition in test [1] is 5.25%; in test [2], 4.05%; in test [3], 18.1%; in test [4], -40.8%; in test [5], 5.45%; in test [6], 16.6%.

As for `COc1ccc(-c2nnc3n(C)c4ccccc4n3c2=O)cc1`, the growth inhibition in test [1] was 3.25%; in test [2], 8.55%; in test [3], 16.4%; in test [4], 26.5%; in test [5], 23.4%; in test [6], -23.2%.
